Assay [1] deals with Rap guanine nucleotide exchange factor 3 (Homo sapiens) (UniProt O95398). The experiment in a line: Confirmatory qHTS for antagonist of cAMP-regulated guanine nucleotide exchange factor 3 (EPAC1) (AID 1645880). Note: nearly all actives have a fitted effect of over 55% in size. Note: potency is the fitted concentration of half-maximal effect. In short, it runs like this:
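Released BODIPY-GDP fluoresces less than Rap1-bound BODIPY-GDP; the signal is followed at 480/540 nm at 5-min intervals over 30 min, after 5 min at room temperature. Reactions contain 100 nM EPAC1, 250 nM RAP1B-BODIPY-GDP and 50 uM GDP; results are normalized to ATA and DMSO.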
In general terms: qHTS replaces the single test concentration by a dilution series.

Assay [2] shares this target. The experiment in a line: Confirmatory qHTS for agonist of cAMP-regulated guanine nucleotide exchange factor 3 (EPAC1) (AID 1645881).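 For activation: EPAC1 catalysed release of BODIPY-GDP from Rap1B seen as fluorescence loss; 100% = effect of cAMP agonist control.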 Note: nearly all actives have a fitted effect of over 75% in size. Note: potency is the fitted concentration of half-maximal effect.
Assay [3] addresses Rap guanine nucleotide exchange factor 4 (Homo sapiens) (UniProt Q8WZA2). The experiment in a line: Confirmatory qHTS for agonist of cAMP-regulated guanine nucleotide exchange factor 4 (EPAC2) (AID 1645884). For activation: % is set by controls: 0 for no effect and ±100 for the full control effect. Note: nearly all actives have a fitted effect of over 65% in size. Note: potency is the fitted concentration of half-maximal effect.
Assay [4] shares this target. The experiment in a line: Confirmatory qHTS for antagonist of cAMP-regulated guanine nucleotide exchange factor 4 (EPAC2) (AID 1645885). For activity change, negative = inhibition: % is set by controls: 0 for no effect and ±100 for the full control effect. Note: nearly all actives have a fitted effect of over 25% in size. Note: potency is the fitted concentration of half-maximal effect.
Assay [5] concerns the target Rap guanine nucleotide exchange factor 3 (Homo sapiens) (UniProt O95398). The experiment in a line: Counterscreen qHTS for antagonist of cAMP-regulated guanine nucleotide exchange factor 3 (EPAC1) (AID 1645888). Note: % of control where 0% means no effect. In short, it runs like this: (§1)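 Measured: fluorescence of BODIPY-GDP bound to Rap1B, which falls as exchange proceeds. Conditions include 50 uM competing GDP, 5 and 30 min reads, and a later cAMP challenge for antagonist detection.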
(A counterscreen serves to expose hits that act by an unwanted route or on another target.)

Assay [6] shares this target. Kind of assay: Counterscreen qHTS for agonist of cAMP-regulated guanine nucleotide exchange factor 3 (EPAC1) (AID 1645889). For activation: % of control where 0% means no effect. Note: nearly all actives have a fitted effect of over 40% in size. Note: potency is the fitted concentration of half-maximal effect. In short, it runs like this:
as §1

This is an account of results in PubChem BioAssay (NCATS).

Results filed as inconclusive are left out. Unmarked numbers belong to inactive results. The source made the active and inactive calls. Calls come from the whole dose curve; as a rule, active = well fitted curve in the direction sought with a large enough effect; inconclusive = small, poorly fitted or top-dose-only effect, or another doubt; inactive = no such curve, though single readings can be large; an effect the other way counts as inactive or inconclusive.

Rap guanine nucleotide exchange factor 4 (Homo sapiens), sequence (Q8WZA2 whole entry, looked up): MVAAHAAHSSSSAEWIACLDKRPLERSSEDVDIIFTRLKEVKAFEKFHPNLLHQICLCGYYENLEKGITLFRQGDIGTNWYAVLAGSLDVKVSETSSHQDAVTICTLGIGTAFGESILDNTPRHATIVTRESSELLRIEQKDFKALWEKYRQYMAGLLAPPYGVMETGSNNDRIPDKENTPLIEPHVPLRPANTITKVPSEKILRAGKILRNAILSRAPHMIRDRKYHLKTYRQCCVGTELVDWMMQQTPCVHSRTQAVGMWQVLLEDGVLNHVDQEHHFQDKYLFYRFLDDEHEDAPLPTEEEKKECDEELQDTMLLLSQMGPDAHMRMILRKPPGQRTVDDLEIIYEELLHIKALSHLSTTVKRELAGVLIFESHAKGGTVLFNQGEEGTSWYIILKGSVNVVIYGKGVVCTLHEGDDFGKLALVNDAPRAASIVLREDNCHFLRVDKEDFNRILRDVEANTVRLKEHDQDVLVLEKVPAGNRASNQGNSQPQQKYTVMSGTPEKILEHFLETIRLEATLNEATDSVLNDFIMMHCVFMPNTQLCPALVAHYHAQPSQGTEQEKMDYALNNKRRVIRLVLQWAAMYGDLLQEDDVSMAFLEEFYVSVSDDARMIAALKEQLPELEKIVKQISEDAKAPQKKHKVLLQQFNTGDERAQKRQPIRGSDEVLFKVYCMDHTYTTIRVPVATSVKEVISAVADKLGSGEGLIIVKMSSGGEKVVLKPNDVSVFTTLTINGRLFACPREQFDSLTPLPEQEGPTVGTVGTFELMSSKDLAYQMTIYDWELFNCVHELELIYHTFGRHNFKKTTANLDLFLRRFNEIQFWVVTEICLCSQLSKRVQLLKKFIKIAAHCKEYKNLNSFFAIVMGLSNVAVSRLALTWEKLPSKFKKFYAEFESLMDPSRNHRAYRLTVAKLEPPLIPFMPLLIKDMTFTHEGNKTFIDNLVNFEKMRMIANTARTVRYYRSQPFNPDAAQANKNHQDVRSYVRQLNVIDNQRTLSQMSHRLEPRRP
Rap guanine nucleotide exchange factor 3 (Homo sapiens), sequence (O95398 whole entry, looked up): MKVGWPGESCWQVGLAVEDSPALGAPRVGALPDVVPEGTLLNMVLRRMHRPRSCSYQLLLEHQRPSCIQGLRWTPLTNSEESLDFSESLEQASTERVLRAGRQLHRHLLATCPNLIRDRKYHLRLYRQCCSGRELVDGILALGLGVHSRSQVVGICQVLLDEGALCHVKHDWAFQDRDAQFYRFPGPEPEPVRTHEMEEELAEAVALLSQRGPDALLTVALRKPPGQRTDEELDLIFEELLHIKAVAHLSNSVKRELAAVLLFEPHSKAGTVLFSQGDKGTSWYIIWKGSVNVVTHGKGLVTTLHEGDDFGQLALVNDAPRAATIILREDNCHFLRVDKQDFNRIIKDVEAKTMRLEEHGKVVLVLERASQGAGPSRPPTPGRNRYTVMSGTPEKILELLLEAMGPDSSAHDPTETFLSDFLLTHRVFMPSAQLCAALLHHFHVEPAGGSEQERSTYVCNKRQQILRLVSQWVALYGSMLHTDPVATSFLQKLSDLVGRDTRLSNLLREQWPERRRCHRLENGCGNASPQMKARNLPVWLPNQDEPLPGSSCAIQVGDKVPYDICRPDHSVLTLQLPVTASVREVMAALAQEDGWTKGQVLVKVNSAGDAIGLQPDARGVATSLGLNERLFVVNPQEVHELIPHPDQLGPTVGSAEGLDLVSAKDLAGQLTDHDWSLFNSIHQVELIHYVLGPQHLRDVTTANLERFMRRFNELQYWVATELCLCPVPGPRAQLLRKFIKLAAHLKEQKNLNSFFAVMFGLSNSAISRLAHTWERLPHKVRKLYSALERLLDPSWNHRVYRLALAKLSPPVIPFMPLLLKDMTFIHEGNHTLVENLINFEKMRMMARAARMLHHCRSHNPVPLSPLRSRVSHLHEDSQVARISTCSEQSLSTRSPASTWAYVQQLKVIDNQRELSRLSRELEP

With `CCc1nnc(NC(=O)c2cc(-c3ccco3)nc3ccccc23)s1`, the Potency in assay [1] is 21.3 µM (active). The Potency entry in assay [2], in assay [3], in assay [4], in assay [5] and in assay [6] was “inactive” each time.

`CCCN1C(=O)c2cc(C(=O)Nc3ccccc3CC)ccc2C1O` (stereo unspecified): the Potency entry in assay [1], in assay [2], in assay [3], in assay [4], in assay [5] and in assay [6] was “inactive” each time.

On to `CCCCCCNC(=O)c1cc(-c2ccco2)nc2ccccc12`, for which the Potency in assay [1] is 22.4 µM (active). Further, the Potency entry in assay [2] and in assay [4] was “inactive” throughout. Besides, the activation was 3.51% [at 17.1 µM, percent relative to cAMP agonist control] in assay [3] and 27.4% [at 30.8 µM] in assay [6]. For the same molecule, the activity change, negative = inhibition in assay [5] is -13.3% [at 30.8 µM].

As for `Cc1ccc(S(=O)(=O)N2C(c3ccc(Cl)c(Cl)c3)CC=C(C(=O)O)C2c2ccc(Cl)cc2)cc1` (stereo unspecified), the Potency in assay [1] is 84.9 µM (active). The Potency result in assay [2], in assay [3], in assay [4], in assay [5] and in assay [6] was “inactive” throughout.

For the molecule `CC1C/C(=C/c2cccn2C)C(=O)/C(=C/c2cccn2C)C1` (stereo unspecified), the Potency was 16.9 µM (active) in assay [1] and 79.4 µM (active) in assay [6]. Also, the Potency result in assay [2], in assay [3], in assay [4] and in assay [5] was “inactive” in each case.

With `COc1ccc(-c2c(-c3ccccc3OC)oc3ccccc23)cc1F`, the Potency result in assay [1], in assay [2], in assay [3], in assay [5] and in assay [6] was “inactive” in each case. The Potency in assay [4] is 6.75 µM (active).

Turning to `CC(=O)N1CCc2cc(CNC(=O)c3ccccc3Br)ccc21`, the Potency entry in assay [1], in assay [2], in assay [3], in assay [4], in assay [5] and in assay [6] was “inactive” each time.

Consider `O=C(O)C(c1ccccc1)N1C(=O)/C(=C\c2ccc(O)c(O)c2)SC1=S` (stereo unspecified), for which the values for the Potency in assay [1] and in assay [4] were 6.75 µM (active) and 21.3 µM (active), respectively. In addition, the Potency result in assay [2], in assay [3], in assay [5] and in assay [6] was “inactive” throughout.

Take `CCOC(=O)c1ccc(NC(=O)CSc2nc(=O)n3cccc(C)c3n2)cc1`: the Potency entry in assay [1], in assay [2], in assay [3], in assay [4], in assay [5] and in assay [6] was “inactive” throughout.

As for `CCOC(=O)N1CCN(S(=O)(=O)c2cc(-c3nn4c(C)nnc4c4ccccc34)ccc2C)CC1`, the Potency entry in assay [1], in assay [2], in assay [3], in assay [4], in assay [5] and in assay [6] was “inactive” each time.

Turning to `CCCCC1=CC2=CC(=O)C(C)(OC(=O)C3CCCC3)C(=O)C2=CO1` (stereo unspecified), the Potency in assay [1] was 39.8 µM (active). For the same molecule, the Potency result in assay [2] and in assay [4] was “inactive” throughout. The activation was 1.4% [at 17.1 µM, percent relative to cAMP agonist control] in assay [3] and 18% [at 30.8 µM] in assay [6]. For the same molecule, the activity change, negative = inhibition in assay [5] was -20.6% [at 30.8 µM].

As to `COc1ccc(S(=O)(=O)Nc2ccc(OCC(=O)O)cc2)c2ccccc12`, the Potency result in assay [1], in assay [2], in assay [3], in assay [5] and in assay [6] was “inactive” throughout. For the same molecule, the Potency in assay [4] is 47.8 µM (active).

As to `Cc1nn(CCc2nc(-c3ccco3)cs2)c2[nH]c(=O)cc(C(F)(F)F)c12`, the Potency result in assay [1], in assay [2], in assay [3], in assay [4], in assay [5] and in assay [6] was “inactive” in each case.

Regarding `CCOC(=O)c1c(/N=C/C2=C(O)CC(C)(C)CC2=O)sc(C)c1C`, the Potency entry in assay [1], in assay [2] and in assay [4] was “inactive” each time. The activation was 5.64% [at 17.1 µM, percent relative to cAMP agonist control] in assay [3] and 1.97% [at 30.8 µM] in assay [6]. Further, in assay [5], the activity change, negative = inhibition was -9.9% [at 30.8 µM].

Turning to `COc1cc(/C=C2\SC(=S)N(C(C(=O)O)c3ccccc3)C2=O)ccc1O` (stereo unspecified), the Potency in assay [1] was 47.8 µM (active); in assay [4], 42.6 µM (active). For the same molecule, the Potency entry in assay [2], in assay [3], in assay [5] and in assay [6] was “inactive” each time.

With `O=C(c1ccc(Br)cc1)N(Cc1cccs1)c1ccc(F)cc1`, the Potency entry in assay [1], in assay [2], in assay [3], in assay [4], in assay [5] and in assay [6] was “inactive” throughout.

Turning to `CCOC(=O)c1cc2n(c1N)-c1ccccc1C2=O`, the Potency result in assay [1] and in assay [5] was “inactive” in each case. The Potency was 100 µM (active) in assay [2], 100 µM (active) in assay [3], 23.9 µM (active) in assay [4] and 31.6 µM (active) in assay [6].

As to `COCCCn1c(=O)/c(=C\c2ccc(OC(F)F)c(OC)c2)s/c1=C(/C#N)C(N)=O`, the Potency result in assay [1], in assay [2], in assay [3], in assay [4], in assay [5] and in assay [6] was “inactive” throughout.

Turning to `O=C(O)CN1C(=O)/C(=C\c2ccccc2OCc2ccc(Cl)cc2Cl)SC1=S`, the Potency in assay [1] was 44.7 µM (active). In addition, the Potency entry in assay [2] and in assay [4] was “inactive” in each case. Besides, the activation in assay [3] was -0.613% [at 17.1 µM, percent relative to cAMP agonist control]; in assay [6], 3.68% [at 30.8 µM]. The activity change, negative = inhibition in assay [5] was -18.8% [at 30.8 µM].

Consider `CCOc1ccc(NC(=O)CN(C)C(=O)c2ccccc2SCc2c(C)noc2C)cc1OCC`, for which the Potency entry in assay [1], in assay [2] and in assay [4] was “inactive” each time. The activation in assay [3] is 1.53% [at 17.1 µM, percent relative to cAMP agonist control]; in assay [6], 18% [at 30.8 µM]. In assay [5], the activity change, negative = inhibition is -10.4% [at 30.8 µM].

In the case of `CCOCCCn1c(SCC(=O)Nc2ccc(OC)cc2OC)nc2ccccc2c1=O`, the Potency result in assay [1], in assay [2], in assay [3], in assay [5] and in assay [6] was “inactive” in each case. Besides, the outcome in assay [4] is “inactive [at 12.7 µM]”.
